This passage reports growth results from PubChem BioAssay (NCI).

The panel holds about 83,000 compounds, 20% with a hit somewhere; the sample as a whole holds those more often.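 In brief: 96-well plates, 48 h treatment, single concentration, percent growth endpoint.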 Values without a mark were called inactive. Calls of active or inactive are those of the source. How the source made its calls: active means growth percent below 10; inactive means the rest.

One test deals with HCT-15 colon. As to the kind of experiment: NCI-60 one-dose screen, 48 h (100 = growth as untreated, 0 = no growth, -100 = all killed). The settings on record: 10 µM unless noted.
Regarding `O=C(OCC1CCCO1)c1ccc([N+](=O)[O-])cc1` (configuration not stated), the growth is 104%.
The same measure, in the same setting: as for `CC(=O)c1cccc(NS(=O)(=O)c2ccc(C)cc2)c1`, the figure is 43.2%; as for `CCCNS(=O)(=O)c1ccc(Cl)cc1`, 99.6%; as for `COc1nc(Nc2cccc(C(F)(F)F)c2)nc(OC)n1`, 103%.
Regarding `COC1OC(C(COC(C)=O)OC(C)=O)C(OC(C)=O)C(OC(C)=O)C1OC(C)=O` (configuration not stated), the growth was 92.5%.
Still for that read-out and setting: as for `NC(=O)c1cc2c3ccccc3ccn2c1-c1ccccc1`, the figure is 4.13% (active).
Still for that read-out and setting: then `Clc1ccc(/C=C/c2ccccn2)cc1`, with 89.5%; and `CC(=O)c1cccc(N(C)S(=O)(=O)c2ccc(C)cc2)c1`, with 57.2%.
Still for that read-out and setting: as for `Cc1onc(-c2c(F)cccc2Cl)c1-c1ncc(-c2ccc(Br)cc2)o1`, the figure is 17.7%; as for `O=S(=O)(O)C(C(I)I)S(=O)(=O)O`, 110%; as for `Clc1ccc(-c2noc(/C=C\c3ccccc3)n2)cc1`, 95%.
Take `BrCc1cccc(C[P+](c2ccccc2)(c2ccccc2)c2ccccc2)c1`: the growth is 92.5%.
The same measure, in the same setting: then `CCCC(OC(C)=O)c1ccc2c(c1)OCO2` (configuration not stated), with 115%; and `CC(=O)Nc1ccc(C(=O)c2ccc(S(=O)(=O)Nc3ccccc3)cc2)cc1`, with 104%.
Same read-out and setting: as for `O=C1NC(=O)/C(=C\c2ccncc2)N1`, the figure is 98.7%.

The test system of a further test is HT29 colon. The description is as above. The settings on record: 10 µM unless noted.
In the case of `Cn1/c(=N\N=C\c2ccccc2OCCO)sc2ccccc21`, the growth is 109%.
On the same count and under the same terms, then `C=C1C(=O)C2CCC1C2` (configuration not stated), with 102%; and `CC(C)C(C)(C)C(=O)C(C)(C)C(C)(C)C`, with 98.1%; and `Cc1ccc(OC(=O)c2ccccc2)cc1`, with 95.3%.
Same read-out and setting: then `CCOC(=O)c1cc(Cl)c(O)c(Cl)c1`, with 103%; and `C[n+]1cc2cc3c(cc2c2ccccc21)OCO3`, with 63%.
As to `Cc1ccc(Cc2ccc(C)cc2)cc1`, the growth was 105%.
On to `NCCCN1CCCC1=O`, for which the growth was 112%.
Still for that read-out and setting: as for `CCCCCCCCCCCCCCCCCCSC(=N)N`, the figure is 28.4%.
Still for that read-out and setting: then `C=C1C(=O)C2CCN1CC2`, with 89.8%.
On to `Cc1ccc[n+](CCC(N)=O)c1`, for which the growth was 98.1%.
On the same count and under the same terms, then `N#CC1(O)CCCCC1`, with 104%.
On the same count and under the same terms, then `CCOC(=O)CO`, with 107%.
Same read-out and setting: then `CCOC(=O)N[C@H]1CCc2cc(OC)c(OC)c(OC)c2-c2ccc(SC)c(=O)cc21`, with 7.57% (active).
As to `CC1CCC(C)(C)c2ccccc21` (configuration not stated), the growth is 103%.
The same measure, in the same setting: as for `O=C1C=Cc2ccccc2/C1=C/c1[nH]c(=O)[nH]c1O`, the figure is 37.7%; as for `CCN(CC)CCCC(C)NC(=S)N/N=C(\C)c1ccccn1` (configuration not stated), 35.8%.
For the compound `Cn1c(=O)c2[nH]c(CC(=O)O)nc2n(C)c1=O`, the growth is 101%.
Still for that read-out and setting: as for `Cc1ccc(/C=N/NC(N)=S)s1`, the figure is 110%.
Same read-out and setting: then `CCNC(=O)Oc1ccc[nH]c1=O`, with 109%.
The same measure, in the same setting: as for `Cc1cccc(C)c1NC(=S)/N=C\c1c(O)[nH]c(=O)[nH]c1=O`, the figure is 95.7%; as for `Cc1ccc(C)c(CCO)c1`, 109%; as for `O=C(OCC1CCCO1)c1ccc([N+](=O)[O-])cc1` (configuration not stated), 108%.
On to `CC(=O)c1cccc(NS(=O)(=O)c2ccc(C)cc2)c1`, for which the growth is 30.2%.
For the compound `CCCNS(=O)(=O)c1ccc(Cl)cc1`, the growth is 101%.
On the same count and under the same terms, then `COc1nc(Nc2cccc(C(F)(F)F)c2)nc(OC)n1`, with 96.1%; and `COC1OC(C(COC(C)=O)OC(C)=O)C(OC(C)=O)C(OC(C)=O)C1OC(C)=O` (configuration not stated), with 105%; and `NC(=O)c1cc2c3ccccc3ccn2c1-c1ccccc1`, with 7.35% (active).
As for `Clc1ccc(/C=C/c2ccccn2)cc1`, the growth was 111%.
Same read-out and setting: then `CC(=O)c1cccc(N(C)S(=O)(=O)c2ccc(C)cc2)c1`, with 72.1%; and `Cc1onc(-c2c(F)cccc2Cl)c1-c1ncc(-c2ccc(Br)cc2)o1`, with 24.9%; and `O=S(=O)(O)C(C(I)I)S(=O)(=O)O`, with 118%.
Still for that read-out and setting: then `Clc1ccc(-c2noc(/C=C\c3ccccc3)n2)cc1`, with 102%.
On the same count and under the same terms, as for `BrCc1cccc(C[P+](c2ccccc2)(c2ccccc2)c2ccccc2)c1`, the figure is 50.7%; as for `CCCC(OC(C)=O)c1ccc2c(c1)OCO2` (configuration not stated), 103%; as for `CC(=O)Nc1ccc(C(=O)c2ccc(S(=O)(=O)Nc3ccccc3)cc2)cc1`, 96.7%.
In the case of `O=C1NC(=O)/C(=C\c2ccncc2)N1`, the growth is 99.7%.
